Experiment in all cases: DAPPL (digital affinity profiling via proximity ligation, sequencing); 10 mM Tris-HCl pH 7.5, 50 mM NaCl, 1 mM DTT, 4% glycerol, room temperature, 30 min; GST-TFs on glutathione beads, 16-mer random dsDNA library, 0.1% formaldehyde crosslink after washing; high values mean tight binding
The target of one experiment is T1, FLI1 (Homo sapiens, UniProt Q01543 1-452).
T1 sequence: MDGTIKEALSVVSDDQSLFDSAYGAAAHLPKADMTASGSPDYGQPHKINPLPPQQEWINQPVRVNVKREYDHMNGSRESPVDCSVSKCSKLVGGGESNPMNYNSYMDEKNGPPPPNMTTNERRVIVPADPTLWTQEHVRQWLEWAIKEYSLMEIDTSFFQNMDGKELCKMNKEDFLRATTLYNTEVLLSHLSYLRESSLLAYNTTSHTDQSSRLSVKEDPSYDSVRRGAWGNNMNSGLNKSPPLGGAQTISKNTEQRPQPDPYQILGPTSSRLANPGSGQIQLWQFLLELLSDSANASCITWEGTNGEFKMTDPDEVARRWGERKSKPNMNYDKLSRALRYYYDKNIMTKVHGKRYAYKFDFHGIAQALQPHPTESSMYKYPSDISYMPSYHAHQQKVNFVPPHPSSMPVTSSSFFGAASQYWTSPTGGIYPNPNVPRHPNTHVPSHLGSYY
Particulars: protein: recombinant; tags: N-terminal GST; dsDNA, one strand shown. The essentials:
(§1)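 The binding signal reported is, for every hexamer, its read frequency for a factor over its read frequency for the tag-only sample. Reads came from pools of yeast-expressed, GST-fused human transcription factors on glutathione beads, barcoded with DNA and mixed with that sample, which were incubated with 200 nmole of a random double-stranded 16-mer DNA library in Tris/NaCl/DTT/glycerol buffer at room temperature for 30 min. After washing, the pools were crosslinked with 0.1% formaldehyde, proximity-ligated with BsaI/T4 ligase for 1 h at 37 °C, PCR-amplified and sequenced on an Illumina NextSeq500.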

In the next experiment the target is T2, ELK1 (Homo sapiens, UniProt P19419 1-428).
T2 sequence: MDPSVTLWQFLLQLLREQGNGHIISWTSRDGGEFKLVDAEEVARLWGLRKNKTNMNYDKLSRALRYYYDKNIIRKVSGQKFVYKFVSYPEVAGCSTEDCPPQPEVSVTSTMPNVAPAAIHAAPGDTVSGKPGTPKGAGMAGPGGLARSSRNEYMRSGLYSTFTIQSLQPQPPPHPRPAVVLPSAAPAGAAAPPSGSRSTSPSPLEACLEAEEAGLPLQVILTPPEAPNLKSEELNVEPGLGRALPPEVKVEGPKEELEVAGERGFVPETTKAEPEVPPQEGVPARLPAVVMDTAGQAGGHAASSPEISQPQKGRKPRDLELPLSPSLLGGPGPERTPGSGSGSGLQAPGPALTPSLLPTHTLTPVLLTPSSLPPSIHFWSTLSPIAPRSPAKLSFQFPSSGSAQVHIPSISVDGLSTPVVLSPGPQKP
To be noted: protein: recombinant; tags: N-terminal GST; dsDNA, one strand shown. The essentials: as §1

For a further experiment, the target named is T3, GABPA (Homo sapiens, UniProt Q06546 1-454).
T3 sequence: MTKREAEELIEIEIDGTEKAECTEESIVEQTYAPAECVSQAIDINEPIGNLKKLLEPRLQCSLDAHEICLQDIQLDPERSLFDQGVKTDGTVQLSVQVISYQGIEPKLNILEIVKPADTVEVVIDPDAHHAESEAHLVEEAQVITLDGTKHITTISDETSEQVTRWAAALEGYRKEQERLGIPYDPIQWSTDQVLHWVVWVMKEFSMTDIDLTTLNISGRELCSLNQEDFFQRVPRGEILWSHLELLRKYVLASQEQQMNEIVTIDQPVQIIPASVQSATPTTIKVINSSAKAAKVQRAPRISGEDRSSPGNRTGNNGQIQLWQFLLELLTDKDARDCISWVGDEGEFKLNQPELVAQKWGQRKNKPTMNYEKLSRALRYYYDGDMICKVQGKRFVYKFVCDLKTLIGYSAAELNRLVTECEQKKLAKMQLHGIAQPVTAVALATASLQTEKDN
To be noted: protein: recombinant; tags: N-terminal GST; dsDNA, one strand shown. The essentials:
as §1

The target of another experiment is T4, ERG (Homo sapiens, UniProt P11308 1-479).
T4 sequence: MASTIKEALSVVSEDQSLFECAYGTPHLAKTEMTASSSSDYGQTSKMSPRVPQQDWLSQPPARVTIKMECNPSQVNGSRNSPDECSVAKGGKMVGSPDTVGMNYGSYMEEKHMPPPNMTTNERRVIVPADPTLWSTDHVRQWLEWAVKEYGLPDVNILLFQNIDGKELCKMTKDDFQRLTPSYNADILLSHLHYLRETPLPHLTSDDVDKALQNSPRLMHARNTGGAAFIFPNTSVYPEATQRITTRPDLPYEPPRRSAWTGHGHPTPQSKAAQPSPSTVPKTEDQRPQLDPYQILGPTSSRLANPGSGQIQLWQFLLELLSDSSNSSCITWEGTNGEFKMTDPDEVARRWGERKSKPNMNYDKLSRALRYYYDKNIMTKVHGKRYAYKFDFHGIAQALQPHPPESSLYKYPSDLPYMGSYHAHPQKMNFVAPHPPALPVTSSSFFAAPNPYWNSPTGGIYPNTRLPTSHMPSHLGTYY
To be noted: protein: recombinant; tags: N-terminal GST; dsDNA, one strand shown. The gist of the method:
as §1

A further experiment concerns the target ELF1 (Homo sapiens, UniProt P32519 1-619). To be noted: protein: recombinant; tags: N-terminal GST; dsDNA, one strand shown. The essentials:
as §1

In another experiment the target is T5, EHF (Homo sapiens, UniProt Q9NZC4 1-300).
T5 sequence: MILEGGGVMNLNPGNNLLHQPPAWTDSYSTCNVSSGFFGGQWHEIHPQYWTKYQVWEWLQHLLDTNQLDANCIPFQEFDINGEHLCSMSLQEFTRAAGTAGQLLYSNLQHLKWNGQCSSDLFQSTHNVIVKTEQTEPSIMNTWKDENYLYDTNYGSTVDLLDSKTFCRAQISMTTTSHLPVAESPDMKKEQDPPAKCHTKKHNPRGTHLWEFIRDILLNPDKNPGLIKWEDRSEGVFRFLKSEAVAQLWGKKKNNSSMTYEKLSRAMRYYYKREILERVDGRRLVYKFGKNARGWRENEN
Particulars: protein: recombinant; tags: N-terminal GST; dsDNA, one strand shown. The essentials: as §1

For a further experiment, the target named is SPI1 (Homo sapiens, UniProt P17947 1-270). To be noted: protein: recombinant; tags: N-terminal GST; dsDNA, one strand shown. The essentials: as §1
A further experiment has as its target SPIB (Homo sapiens, UniProt Q01892 1-262). To be noted: protein: recombinant; tags: N-terminal GST; dsDNA, one strand shown. The essentials:
as §1

For another experiment, the target named is T6, ELK3 (Homo sapiens, UniProt P41970 1-407).
T6 sequence: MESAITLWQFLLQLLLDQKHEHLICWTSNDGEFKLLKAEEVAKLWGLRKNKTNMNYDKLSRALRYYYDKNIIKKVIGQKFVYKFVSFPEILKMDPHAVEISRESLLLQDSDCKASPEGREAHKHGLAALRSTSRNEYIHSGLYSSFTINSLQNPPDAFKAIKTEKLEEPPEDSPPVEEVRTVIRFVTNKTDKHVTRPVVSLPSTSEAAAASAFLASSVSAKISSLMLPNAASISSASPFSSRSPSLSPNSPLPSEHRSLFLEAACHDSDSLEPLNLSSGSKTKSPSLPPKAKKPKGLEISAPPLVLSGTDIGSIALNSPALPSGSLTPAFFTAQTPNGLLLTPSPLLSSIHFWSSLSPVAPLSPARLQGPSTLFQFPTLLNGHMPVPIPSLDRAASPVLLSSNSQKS
Particulars: protein: recombinant; tags: N-terminal GST; dsDNA, one strand shown. The essentials:
as §1

A further experiment has as its target T7, FEV (Homo sapiens, UniProt Q99581 1-238).
T7 sequence: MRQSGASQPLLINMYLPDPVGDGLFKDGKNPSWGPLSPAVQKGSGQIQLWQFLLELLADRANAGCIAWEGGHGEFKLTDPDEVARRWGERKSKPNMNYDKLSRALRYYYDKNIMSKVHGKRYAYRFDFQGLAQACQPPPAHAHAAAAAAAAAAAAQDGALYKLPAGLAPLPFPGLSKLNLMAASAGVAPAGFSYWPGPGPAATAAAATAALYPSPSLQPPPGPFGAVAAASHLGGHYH
Particulars: protein: recombinant; tags: N-terminal GST; dsDNA, one strand shown. The essentials:
as §1

In another experiment the target is ETV5 (Homo sapiens, UniProt P41161 1-510). Particulars: protein: recombinant; tags: N-terminal GST; dsDNA, one strand shown. The gist of the method:
as §1

Another experiment has as its target HSF1 (Homo sapiens, UniProt Q00613 1-529). To be noted: protein: recombinant; tags: N-terminal GST; chain copies: 3; dsDNA, one strand shown. The essentials: as §1
The next experiment has as its target T8, SPIC (Homo sapiens, UniProt Q8N5J4 1-248).
T8 sequence: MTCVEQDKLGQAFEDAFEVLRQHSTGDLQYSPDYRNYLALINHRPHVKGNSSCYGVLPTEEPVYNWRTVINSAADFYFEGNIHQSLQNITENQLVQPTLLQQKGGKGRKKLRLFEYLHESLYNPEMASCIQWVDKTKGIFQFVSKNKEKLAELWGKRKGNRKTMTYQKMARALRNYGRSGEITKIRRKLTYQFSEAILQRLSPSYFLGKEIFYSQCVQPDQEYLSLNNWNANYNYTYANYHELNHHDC
Particulars: protein: recombinant; tags: N-terminal GST; dsDNA, one strand shown. The gist of the method:
as §1

For another experiment, the target named is ELF4 (Homo sapiens, UniProt Q99607 1-663). Particulars: protein: recombinant; tags: N-terminal GST; dsDNA, one strand shown. The gist of the method: as §1
Sequence of ELF4 (Q99607 whole entry): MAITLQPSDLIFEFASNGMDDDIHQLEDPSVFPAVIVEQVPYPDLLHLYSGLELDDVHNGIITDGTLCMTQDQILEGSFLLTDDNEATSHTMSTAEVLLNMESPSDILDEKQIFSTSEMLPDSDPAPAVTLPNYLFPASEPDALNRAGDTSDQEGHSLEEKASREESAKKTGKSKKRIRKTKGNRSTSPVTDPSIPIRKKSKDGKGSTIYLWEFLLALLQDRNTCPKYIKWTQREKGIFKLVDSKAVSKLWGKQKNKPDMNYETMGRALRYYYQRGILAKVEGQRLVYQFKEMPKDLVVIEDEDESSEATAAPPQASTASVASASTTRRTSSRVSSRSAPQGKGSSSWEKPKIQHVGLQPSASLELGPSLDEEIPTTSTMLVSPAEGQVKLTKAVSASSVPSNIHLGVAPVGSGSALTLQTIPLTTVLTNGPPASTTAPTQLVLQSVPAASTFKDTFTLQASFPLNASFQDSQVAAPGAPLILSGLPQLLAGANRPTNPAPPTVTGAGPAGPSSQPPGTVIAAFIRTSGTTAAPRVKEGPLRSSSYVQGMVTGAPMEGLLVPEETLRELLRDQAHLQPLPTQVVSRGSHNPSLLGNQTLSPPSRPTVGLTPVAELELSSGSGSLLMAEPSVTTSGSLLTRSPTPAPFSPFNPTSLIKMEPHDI
The next experiment deals with T9, ELK4 (Homo sapiens, UniProt P28324-2 1-405).
T9 sequence: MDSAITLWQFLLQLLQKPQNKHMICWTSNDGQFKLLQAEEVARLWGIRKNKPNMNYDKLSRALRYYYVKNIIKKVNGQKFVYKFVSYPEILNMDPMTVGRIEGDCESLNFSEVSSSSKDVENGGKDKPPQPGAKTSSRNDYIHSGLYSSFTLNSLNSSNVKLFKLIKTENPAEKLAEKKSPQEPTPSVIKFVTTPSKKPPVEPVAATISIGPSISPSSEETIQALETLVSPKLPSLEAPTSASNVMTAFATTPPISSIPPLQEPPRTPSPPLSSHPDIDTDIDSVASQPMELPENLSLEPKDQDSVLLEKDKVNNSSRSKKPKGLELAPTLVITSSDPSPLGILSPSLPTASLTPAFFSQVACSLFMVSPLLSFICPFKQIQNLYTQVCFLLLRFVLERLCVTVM
To be noted: protein: recombinant; tags: N-terminal GST; dsDNA, one strand shown. The gist of the method: as §1

Another experiment has as its target T10, ETV2 (Homo sapiens, UniProt O00321 1-342).
T10 sequence: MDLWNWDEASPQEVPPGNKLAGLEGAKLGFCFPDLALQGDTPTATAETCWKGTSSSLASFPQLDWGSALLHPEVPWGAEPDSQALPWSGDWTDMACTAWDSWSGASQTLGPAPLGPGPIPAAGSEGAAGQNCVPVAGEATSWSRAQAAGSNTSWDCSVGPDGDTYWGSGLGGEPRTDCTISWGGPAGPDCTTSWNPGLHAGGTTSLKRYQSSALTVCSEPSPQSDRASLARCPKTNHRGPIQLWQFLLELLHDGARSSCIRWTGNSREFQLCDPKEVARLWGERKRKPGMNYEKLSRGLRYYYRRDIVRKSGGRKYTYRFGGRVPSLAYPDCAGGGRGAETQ
To be noted: protein: recombinant; tags: N-terminal GST; dsDNA, one strand shown. The essentials: as §1

A further experiment concerns the target T11, ELF3 (Homo sapiens, UniProt P78545 1-371).
T11 sequence: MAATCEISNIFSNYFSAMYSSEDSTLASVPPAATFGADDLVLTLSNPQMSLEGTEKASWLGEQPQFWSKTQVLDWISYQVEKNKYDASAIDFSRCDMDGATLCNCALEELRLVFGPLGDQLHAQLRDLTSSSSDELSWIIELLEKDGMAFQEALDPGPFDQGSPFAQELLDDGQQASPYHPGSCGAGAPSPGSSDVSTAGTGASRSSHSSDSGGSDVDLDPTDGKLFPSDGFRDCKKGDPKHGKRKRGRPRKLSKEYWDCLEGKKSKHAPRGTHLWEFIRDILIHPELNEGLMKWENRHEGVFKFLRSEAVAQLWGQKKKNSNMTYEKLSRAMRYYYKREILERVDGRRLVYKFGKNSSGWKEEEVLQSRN
To be noted: protein: recombinant; tags: N-terminal GST; dsDNA, one strand shown. The gist of the method:
as §1

For a further experiment, the target named is CRX (Homo sapiens, UniProt O43186 1-299). Particulars: protein: recombinant; tags: N-terminal GST; dsDNA, one strand shown. The gist of the method: as §1
Sequence of CRX (O43186 whole entry): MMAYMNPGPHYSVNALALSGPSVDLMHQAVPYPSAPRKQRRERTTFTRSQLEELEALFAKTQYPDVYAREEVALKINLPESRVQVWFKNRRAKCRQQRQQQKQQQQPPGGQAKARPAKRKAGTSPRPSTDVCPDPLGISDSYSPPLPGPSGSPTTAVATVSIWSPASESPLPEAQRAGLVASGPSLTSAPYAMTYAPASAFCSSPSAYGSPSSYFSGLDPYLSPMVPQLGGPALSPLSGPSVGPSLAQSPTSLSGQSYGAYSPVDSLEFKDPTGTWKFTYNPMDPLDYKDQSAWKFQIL
A further experiment has as its target ETV1 (Homo sapiens, UniProt P50549 1-477). Particulars: protein: recombinant; tags: N-terminal GST; dsDNA, one strand shown. The gist of the method:
as §1

Drawing on paper PMC7862700, “An all-to-all approach to the identification of sequence-specific readers for epigenetic DNA modifications on cytosine”, this text covers binding signal for 1 sequence.

Sequence of ETV1 (P50549 whole entry): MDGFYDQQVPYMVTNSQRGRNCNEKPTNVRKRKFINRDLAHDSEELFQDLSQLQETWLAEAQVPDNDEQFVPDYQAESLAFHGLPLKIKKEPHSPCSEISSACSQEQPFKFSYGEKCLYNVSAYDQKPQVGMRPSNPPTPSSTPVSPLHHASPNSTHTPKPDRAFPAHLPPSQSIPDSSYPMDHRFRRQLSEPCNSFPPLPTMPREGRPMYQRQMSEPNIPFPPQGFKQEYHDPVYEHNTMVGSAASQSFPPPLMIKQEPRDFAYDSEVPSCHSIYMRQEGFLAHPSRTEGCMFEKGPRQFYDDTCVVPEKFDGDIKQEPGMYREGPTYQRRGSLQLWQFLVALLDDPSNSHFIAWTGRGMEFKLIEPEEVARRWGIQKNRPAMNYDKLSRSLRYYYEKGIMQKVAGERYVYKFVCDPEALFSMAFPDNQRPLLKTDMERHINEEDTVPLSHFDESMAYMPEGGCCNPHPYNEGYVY
Sequence of ETV5 (P41161 whole entry): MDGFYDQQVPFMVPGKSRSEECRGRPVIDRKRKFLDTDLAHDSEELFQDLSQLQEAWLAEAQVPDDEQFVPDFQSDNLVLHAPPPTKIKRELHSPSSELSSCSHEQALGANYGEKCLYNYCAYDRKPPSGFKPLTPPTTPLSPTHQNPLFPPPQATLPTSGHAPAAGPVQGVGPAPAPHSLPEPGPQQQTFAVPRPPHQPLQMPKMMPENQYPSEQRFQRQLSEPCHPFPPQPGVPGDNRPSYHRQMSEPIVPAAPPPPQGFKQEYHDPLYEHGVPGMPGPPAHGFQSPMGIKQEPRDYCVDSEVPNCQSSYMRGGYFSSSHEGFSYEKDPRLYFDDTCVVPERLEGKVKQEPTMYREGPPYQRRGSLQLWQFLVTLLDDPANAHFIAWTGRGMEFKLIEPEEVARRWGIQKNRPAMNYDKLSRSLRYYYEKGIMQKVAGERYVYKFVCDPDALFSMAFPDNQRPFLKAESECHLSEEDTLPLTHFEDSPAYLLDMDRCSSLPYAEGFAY
Sequence of SPIB (Q01892 whole entry): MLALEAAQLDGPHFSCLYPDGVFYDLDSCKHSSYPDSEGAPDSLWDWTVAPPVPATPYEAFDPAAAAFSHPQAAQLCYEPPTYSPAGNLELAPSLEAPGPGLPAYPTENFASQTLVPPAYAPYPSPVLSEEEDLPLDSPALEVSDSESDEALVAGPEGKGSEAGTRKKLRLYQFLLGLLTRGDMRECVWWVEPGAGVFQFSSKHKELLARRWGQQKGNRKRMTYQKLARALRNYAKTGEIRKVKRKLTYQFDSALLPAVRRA
Sequence of ELF1 (P32519 whole entry): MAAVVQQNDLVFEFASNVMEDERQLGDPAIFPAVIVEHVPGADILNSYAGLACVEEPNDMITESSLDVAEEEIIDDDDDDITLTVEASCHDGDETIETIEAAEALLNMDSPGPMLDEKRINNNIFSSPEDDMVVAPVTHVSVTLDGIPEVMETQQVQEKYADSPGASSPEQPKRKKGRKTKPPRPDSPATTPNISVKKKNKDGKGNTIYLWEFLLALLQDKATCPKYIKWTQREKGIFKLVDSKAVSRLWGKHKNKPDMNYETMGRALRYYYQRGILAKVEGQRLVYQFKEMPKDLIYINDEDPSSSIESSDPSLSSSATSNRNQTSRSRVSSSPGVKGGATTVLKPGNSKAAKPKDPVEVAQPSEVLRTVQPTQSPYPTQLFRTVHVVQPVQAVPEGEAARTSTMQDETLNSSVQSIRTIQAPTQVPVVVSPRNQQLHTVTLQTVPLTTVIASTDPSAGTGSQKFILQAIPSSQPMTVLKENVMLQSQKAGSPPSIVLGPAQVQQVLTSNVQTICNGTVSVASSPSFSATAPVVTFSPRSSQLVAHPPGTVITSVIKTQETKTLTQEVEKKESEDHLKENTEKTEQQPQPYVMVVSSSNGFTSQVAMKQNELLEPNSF
Sequence of HSF1 (Q00613 whole entry): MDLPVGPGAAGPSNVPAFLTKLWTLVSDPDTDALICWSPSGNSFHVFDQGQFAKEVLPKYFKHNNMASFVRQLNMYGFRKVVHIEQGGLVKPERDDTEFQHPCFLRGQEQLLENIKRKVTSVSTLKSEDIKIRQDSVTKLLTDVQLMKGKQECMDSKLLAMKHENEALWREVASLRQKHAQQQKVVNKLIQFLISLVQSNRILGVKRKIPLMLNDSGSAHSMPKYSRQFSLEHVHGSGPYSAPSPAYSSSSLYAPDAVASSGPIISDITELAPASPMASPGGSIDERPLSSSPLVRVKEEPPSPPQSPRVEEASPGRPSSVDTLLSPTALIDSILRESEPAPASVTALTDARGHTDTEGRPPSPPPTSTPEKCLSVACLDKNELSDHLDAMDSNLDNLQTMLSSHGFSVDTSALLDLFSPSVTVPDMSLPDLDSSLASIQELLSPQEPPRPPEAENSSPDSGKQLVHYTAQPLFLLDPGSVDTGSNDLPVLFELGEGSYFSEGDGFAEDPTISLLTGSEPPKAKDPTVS

Consider TCTCCG, for which the binding signal with FLI1 was 1.51 fold enrichment (6-mer frequency, TF over GST control); with ELK1, 1.49 fold enrichment (6-mer frequency, TF over GST control); in the experiment with GABPA, 1.57 fold enrichment (6-mer frequency, TF over GST control); in the experiment with ERG, 1.42 fold enrichment (6-mer frequency, TF over GST control); with ELF1, 1.6 fold enrichment (6-mer frequency, TF over GST control); with EHF it was 1.57 fold enrichment (6-mer frequency, TF over GST control). In addition, the binding signal in the experiment with SPI1 is 1.54 fold enrichment (6-mer frequency, TF over GST control); with SPIB, 1.52 fold enrichment (6-mer frequency, TF over GST control); with ELK3, 1.38 fold enrichment (6-mer frequency, TF over GST control); with FEV, 1.69 fold enrichment (6-mer frequency, TF over GST control); in the experiment with ETV5, 1.61 fold enrichment (6-mer frequency, TF over GST control); in the experiment with HSF1, 1.43 fold enrichment (6-mer frequency, TF over GST control). Besides, the binding signal was 1.55 fold enrichment (6-mer frequency, TF over GST control) in the experiment with SPIC; 1.59 fold enrichment (6-mer frequency, TF over GST control) in the experiment with ELF4; 1.68 fold enrichment (6-mer frequency, TF over GST control) with ELK4; 1.47 fold enrichment (6-mer frequency, TF over GST control) with ETV2; 1.2 fold enrichment (6-mer frequency, TF over GST control) with ELF3; 1.37 fold enrichment (6-mer frequency, TF over GST control) with CRX. Also, the binding signal with ETV1 was 1.48 fold enrichment (6-mer frequency, TF over GST control).
